Test results: PubChem BioAssay (NCI)
Values joined by “and” are separate entries in the source; they are usually repeats but may differ in a detail not shown here. Equal values may be shown once. The panel holds about 83,000 compounds, 20% with a hit somewhere; the sample as a whole holds those more often.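 Growth was measured after 48 h exposure to one concentration of compound in 96-well plates. Values under 10 count as active.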 Unmarked numbers belong to inactive results. Active and inactive are the calls of the source.

How the values were obtained:
Test in all cases: NCI-60 one-dose screen, 48 h (100 = growth as untreated, 0 = no growth, -100 = all killed)
SK-MEL-2 melanoma = system: SK-MEL-2 melanoma
EKVX NSCLC = system: EKVX NSCLC
SN12C renal = system: SN12C renal
TK-10 renal = system: TK-10 renal
ACHN renal = system: ACHN renal
A498 renal = system: A498 renal
CCRF-CEM leukemia = system: CCRF-CEM leukemia
MOLT-4 leukemia = system: MOLT-4 leukemia
SR leukemia = system: SR leukemia
RPMI-8226 leukemia = system: RPMI-8226 leukemia
OVCAR-8 ovarian = system: OVCAR-8 ovarian
OVCAR-5 ovarian = system: OVCAR-5 ovarian
OVCAR-4 ovarian = system: OVCAR-4 ovarian
SK-OV-3 ovarian = system: SK-OV-3 ovarian
OVCAR-3 ovarian = system: OVCAR-3 ovarian
HS 578T breast = system: HS 578T breast
NCI/ADR-RES ovarian = system: NCI/ADR-RES ovarian
UO-31 renal = system: UO-31 renal
CAKI-1 renal = system: CAKI-1 renal
IGROV1 ovarian = system: IGROV1 ovarian

O=C(O)c1sccc1O
growth (SK-MEL-2 melanoma; 10 µM): 87.2%
growth (SK-MEL-2 melanoma; 100 µM): 8.51% (active)
growth (EKVX NSCLC; 10 µM): 81.3%
growth (EKVX NSCLC; 100 µM): 33.5%
growth (SN12C renal; 10 µM): 76.3%
growth (SN12C renal; 100 µM): 35.7%
growth (TK-10 renal; 10 µM): 133%
growth (TK-10 renal; 100 µM): 68.8%
growth (ACHN renal; 10 µM unless noted): 70.7%
growth (A498 renal; 10 µM): 89.1%
growth (A498 renal; 100 µM): 46.2%
growth (CCRF-CEM leukemia; 10 µM): 47.7%
growth (CCRF-CEM leukemia; 100 µM): 15.1%
growth (MOLT-4 leukemia; 10 µM): 46.1%
growth (MOLT-4 leukemia; 100 µM): 17.4%
growth (SR leukemia; 10 µM): 67.7%
growth (SR leukemia; 100 µM): 4.33% (active)
growth (RPMI-8226 leukemia; 10 µM): 71.4%
growth (RPMI-8226 leukemia; 100 µM): 16%
growth (OVCAR-8 ovarian; 10 µM): 82.4%
growth (OVCAR-8 ovarian; 100 µM): 37.8%
growth (OVCAR-5 ovarian; 10 µM): 102%
growth (OVCAR-5 ovarian; 100 µM): 38%
growth (OVCAR-4 ovarian; 10 µM): 76.5%
growth (OVCAR-4 ovarian; 100 µM): 29.9%
growth (SK-OV-3 ovarian; 10 µM): 84.5%
growth (SK-OV-3 ovarian; 100 µM): 80.9%
growth (OVCAR-3 ovarian; 10 µM): 75.1%
growth (OVCAR-3 ovarian; 100 µM): 11.1%
growth (HS 578T breast; 10 µM): 65.6%
growth (HS 578T breast; 100 µM): 19.5%
growth (NCI/ADR-RES ovarian; 10 µM): 81.5%
growth (NCI/ADR-RES ovarian; 100 µM): 36%

O=C(c1ccc(Cl)cc1)C(NCCO)c1ccc(Cl)cc1 (stereo not drawn)
growth (SK-MEL-2 melanoma; 10 µM unless noted): 102%
growth (EKVX NSCLC; 10 µM unless noted): 103%
growth (SN12C renal; 10 µM unless noted): 99.6% and 100%
growth (UO-31 renal; 10 µM unless noted): 80.6% and 83.8%
growth (TK-10 renal; 10 µM unless noted): 105% and 98.6%
growth (ACHN renal; 10 µM unless noted): 120% and 102%
growth (CAKI-1 renal; 10 µM unless noted): 102%
growth (A498 renal; 10 µM unless noted): 92.7% and 110%
growth (CCRF-CEM leukemia; 10 µM unless noted): 99.7% and 129%
growth (MOLT-4 leukemia; 10 µM unless noted): 86.6% and 96.6%
growth (SR leukemia; 10 µM unless noted): 92.8% and 88.1%
growth (RPMI-8226 leukemia; 10 µM unless noted): 79.3% and 113%
growth (OVCAR-8 ovarian; 10 µM unless noted): 99.2% and 99.8%
growth (OVCAR-5 ovarian; 10 µM unless noted): 108% and 99.5%
growth (OVCAR-4 ovarian; 10 µM unless noted): 103%
growth (SK-OV-3 ovarian; 10 µM unless noted): 107% and 98.2%
growth (IGROV1 ovarian; 10 µM unless noted): 88.5% and 91.7%
growth (OVCAR-3 ovarian; 10 µM unless noted): 104% and 101%
growth (HS 578T breast; 10 µM unless noted): 101% and 117%
growth (NCI/ADR-RES ovarian; 10 µM unless noted): 98.1% and 98%

CCCCCCCCCCCCCCCc1ccc(Cl)c(O)c1Cl (tested in a mixture with another compound)
growth (SK-MEL-2 melanoma; 0.25 µM): 57.4%
growth (SK-MEL-2 melanoma; 10 µM): 88.2%
growth (EKVX NSCLC; 0.25 µM): 79.8%
growth (EKVX NSCLC; 10 µM): 106%
growth (SN12C renal; 0.25 µM): 12.5%
growth (SN12C renal; 10 µM): 89.7%
growth (UO-31 renal; 0.25 µM): 63.4%
growth (UO-31 renal; 10 µM): 93.6%
growth (ACHN renal; 0.25 µM): 34%
growth (ACHN renal; 10 µM): 108%
growth (CAKI-1 renal; 0.25 µM): 32%
growth (CAKI-1 renal; 10 µM): 94.8%
growth (A498 renal; 0.25 µM): 43.5%
growth (A498 renal; 10 µM): 125%
growth (MOLT-4 leukemia; 0.25 µM): 4.89% (active)
growth (MOLT-4 leukemia; 10 µM): 104%
growth (SR leukemia; 0.25 µM): 4.53% (active)
growth (SR leukemia; 10 µM): 79.6%
growth (RPMI-8226 leukemia; 10 µM unless noted): 29.8% [0.25 µM]
growth (OVCAR-8 ovarian; 0.25 µM): 36%
growth (OVCAR-8 ovarian; 10 µM): 92.2%
growth (OVCAR-5 ovarian; 0.25 µM): 78.5%
growth (OVCAR-5 ovarian; 10 µM): 106%
growth (OVCAR-4 ovarian; 0.25 µM): 65%
growth (OVCAR-4 ovarian; 10 µM): 115%
growth (SK-OV-3 ovarian; 0.25 µM): 53.5%
growth (SK-OV-3 ovarian; 10 µM): 111%
growth (IGROV1 ovarian; 0.25 µM): 28.7%
growth (IGROV1 ovarian; 10 µM): 97.4%
growth (OVCAR-3 ovarian; 0.25 µM): 65.3%
